Test results: PubChem BioAssay AID720597 (Broad Institute, 2013)
Results with a measured potency or affinity are listed apart. The source made the active and inactive calls.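 The calls were made as follows: active = fitted half-maximal dose no more than twice the top valid tested dose, for compounds that lower signal; inconclusive = fit invalid, or curve flat with activity between -70 and -30; inactive = potency past limit, curve flat within ±30, or signal increasing.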

molecular target: NAD-dependent protein deacylase sirtuin-5, mitochondrial (Homo sapiens) (UniProt Q9NXA8); experiment: SIRT5 deacylase inhibitors, dose response, biochemical, fluorescence imaging, cherry-pick, set 6 (AID 720597); conditions: Purified SirT5, succinyl-peptide-AMC/trypsin fluorescence; series mostly up to 15 µM;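 also: lower AMC signal can also come from blocking the trypsin step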
Sequence (Q9NXA8 whole entry, looked up): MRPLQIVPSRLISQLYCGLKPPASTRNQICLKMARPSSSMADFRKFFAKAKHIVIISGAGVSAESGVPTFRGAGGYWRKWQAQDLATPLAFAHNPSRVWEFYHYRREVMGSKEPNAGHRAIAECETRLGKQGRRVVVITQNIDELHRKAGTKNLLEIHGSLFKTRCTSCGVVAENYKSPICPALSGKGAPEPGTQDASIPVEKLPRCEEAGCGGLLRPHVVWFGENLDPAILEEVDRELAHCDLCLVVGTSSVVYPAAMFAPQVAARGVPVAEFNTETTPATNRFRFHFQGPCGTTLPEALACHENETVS

outcome, inactive:
CCCC(=O)Nc1ccc2c(c1)OC[C@H](C)N(Cc1ccccc1)C[C@H](C)[C@@H](OC)CN(C)C2=O, O=C(C[C@H]1CC[C@@H](NC(=O)c2ccccc2)[C@H](CO)O1)NCCc1ccncc1, CNC[C@@H]1Oc2ccc(NC(=O)Nc3ccc(F)cc3)cc2CC(=O)N([C@@H](C)CO)C[C@H]1C, CO[C@H]1CN(C)C(=O)c2cc(NC(=O)c3ccccc3F)ccc2OC[C@H](C)NC[C@@H]1C, COc1ccccc1C#Cc1cnc2c(c1)C(=O)N([C@@H](C)CO)C[C@H](C)[C@@H](CN(C)C)O2, COc1ccc(NC(=O)N(C)C[C@@H]2Oc3ccc(NS(=O)(=O)c4ccc(F)cc4)cc3C(=O)N([C@H](C)CO)C[C@@H]2C)cc1, CCCNC(=O)N1[C@@H]2Cn3c(cccc3=O)[C@H]1[C@@H](C(=O)N1CCC(Cc3ccccc3)CC1)[C@@H]2CO, CC(C)NC(=O)N[C@H]1CC[C@H](CCNC(=O)C2CCCC2)O[C@@H]1CO, C[C@@H]1CN([C@@H](C)CO)C(=O)c2cc(-c3cccnc3)cnc2O[C@H]1CN(C)C(=O)Nc1ccc2c(c1)OCO2, CC(C)NC(=O)NCC[C@H]1CC[C@@H](NS(=O)(=O)c2ccc(-c3ccccc3)cc2)[C@H](CO)O1, C[C@@H]1CCCCO[C@H](CN(C)C(=O)Cc2ccccc2)[C@@H](C)CN([C@H](C)CO)C(=O)c2cc(NS(=O)(=O)c3cn(C)cn3)ccc2O1, C[C@@H]1CN([C@H](C)CO)C(=O)Cc2cc(NC(=O)Cc3cn(C)c4ccccc34)ccc2O[C@@H]1CN(C)C, Cc1noc(C)c1S(=O)(=O)Nc1ccc2c(c1)CC(=O)N([C@H](C)CO)C[C@H](C)[C@@H](CN(C)Cc1ccc(C(=O)O)cc1)O2, C[C@H]1CCCCO[C@H](CN(C)Cc2ccc(C(F)(F)F)cc2)[C@@H](C)CN([C@@H](C)CO)C(=O)c2cc(NS(=O)(=O)c3ccccc3)ccc2O1, COc1cccc(NC(=O)N2CC(=O)N3[C@H](CO)[C@@H](c4ccc(C#CCC5CCCC5)cc4)[C@@H]3C2)c1, C[C@@H]1CN([C@H](C)CO)C(=O)c2cc(NC(=O)CCC(F)(F)F)ccc2O[C@H]1CN(C)Cc1ccc(Oc2ccccc2)cc1, C[C@H](CO)N1C[C@H](C)[C@@H](CN(C)C(=O)C2CCOCC2)Oc2ncc(-c3ccccc3)cc2C1=O, Cc1ccc(S(=O)(=O)Nc2ccc3c(c2)C(=O)N([C@H](C)CO)C[C@@H](C)[C@@H](CN(C)Cc2ccc(C(F)(F)F)cc2)OCCCC[C@H](C)O3)cc1, C[C@@H]1CN([C@@H](C)CO)S(=O)(=O)c2ccc(/C=C/c3ccccc3)cc2O[C@@H]1CN(C)C(=O)NC1CCCCC1, CC(C)NC(=O)N1CCCCN2[C@H](C1)[C@@H](c1ccc(C#CC3CC3)cc1)[C@@H]2CO, C[C@H](CO)N1C[C@H](C)[C@H](CN(C)Cc2ccc(Oc3ccccc3)cc2)Oc2ccc(NC(=O)CCCCCC(=O)Nc3ccccc3N)cc2CC1=O, Cc1ccc(S(=O)(=O)N(C)C[C@H]2OCCCC[C@H](C)Oc3ccc(NS(=O)(=O)c4ccc(Cl)cc4)cc3C(=O)N([C@@H](C)CO)C[C@H]2C)cc1, Cc1ccc(S(=O)(=O)N(C)C[C@H]2OCCCC[C@@H](C)Oc3ccc(NS(=O)(=O)c4ccc(Cl)cc4)cc3C(=O)N([C@H](C)CO)C[C@H]2C)cc1, COc1cccc(S(=O)(=O)N(C)C[C@@H]2Oc3ncc(-c4cccc(C(F)(F)F)c4)cc3C(=O)N([C@H](C)CO)C[C@@H]2C)c1, COc1ccc(S(=O)(=O)N(C)C[C@@H]2OCCCC[C@H](C)Oc3ccc(NS(=O)(=O)c4ccc(Cl)cc4)cc3C(=O)N([C@@H](C)CO)C[C@H]2C)cc1, COc1ccc(NC(=O)N(C)C[C@H]2Oc3c(NS(C)(=O)=O)cccc3C(=O)N([C@@H](C)CO)C[C@H]2C)cc1, Cc1ccc(CN(C)C[C@@H]2OCc3cnnn3CCCC(=O)N([C@H](C)CO)C[C@@H]2C)cc1, O=C(C[C@H]1CC[C@@H](NS(=O)(=O)c2ccccc2)[C@@H](CO)O1)NCc1ccncn1, COc1ccc(S(=O)(=O)N(C)C[C@@H]2OCCCC[C@H](C)Oc3ccc(NS(=O)(=O)c4ccc(C)cc4)cc3C(=O)N([C@@H](C)CO)C[C@@H]2C)cc1
